# Experimental data from the supplement of paper PMC7156485.
# ± gives the standard deviation of the averaged measurements.
# Assays:
# Conditions in all cases: concentration: 10 µM; 24 h
# HCC1569 [1] = test: cell number relative to DMSO (% of DMSO); higher = more cells (less growth inhibition / toxicity)
# How it was run: (§1)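 HCC1569 and TDF cells (800 per well, 384-well plates, RPMI with 10% FBS) were treated with compounds at 10 µM for 24 h at 37 °C, in triplicate. Cells were fixed in 3.7% formaldehyde and stained with a rabbit anti-H1.0 antibody, an AlexaFluor 647 secondary and DAPI; six fields per well were imaged at ×10. H1.0 nuclear intensity or cell number is expressed as percent of the plate DMSO control, taking the median of replicates. HCC1569 values were smoothed for positional effects.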
# TDF [2] = test: as above
# How it was run: as §1
# TDF [3] = test: H1.0 immunofluorescence intensity relative to DMSO (% of DMSO); higher = stronger H1.0 induction, active = 120 or more
# How it was run: as §1
# HCC1569 [4] = test: H1.0 immunofluorescence intensity relative to DMSO (% of DMSO); higher = stronger H1.0 induction, active = 140 or more
# How it was run: as §1
# 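Throughout, for H1.0 immunofluorescence intensity relative to DMSO: TDF is a line of transformed human dermal fibroblasts of mesenchymal origin.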
# 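Throughout, for cell number relative to DMSO: TDF denotes transformed human dermal fibroblasts of mesenchymal origin.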
Structure (SMILES),cell number (HCC1569 [1]),cell number (TDF [2]),H1.0 immunofluorescence intensity (TDF [3]),H1.0 immunofluorescence intensity (HCC1569 [4])
Cl.N[C@@H](CCl)C(=O)O [beta-Chloro-L-alanine hydrochloride],101,97.8,92.7 (inactive),91.9 (inactive)
Cl.NCC(O)c1cc(O)c(O)cc1F (stereo unspecified) [6-Fluoronorepinephrine hydrochloride],99.2,111,89.4 (inactive),83.2 (inactive)
COc1ccc2c(c1)C13CCCCC1C(C2)NCC3.Cl (stereo unspecified) [3-Methoxy-morphanin hydrochloride],99.1,107,97.3 (inactive),99.5 (inactive)
Cc1c2ccncc2c(C)c2c1[nH]c1ccccc12 [Ellipticine],69.4 ± 8.6,39.3 ± 6.6,104 (inactive),194 (active)
CC(=O)OC1C2C(OC(=O)Cc3ccccc3)C(C)CC2(OC(C)=O)C(=O)C(C)=CC2C(CCC13CO3)C2(C)C (stereo unspecified) [Euphorbiasteroid],102,106,105 (inactive),91.5 (inactive)
"CN(C(=O)Cc1ccc(Cl)c(Cl)c1)C(CN1CCCC1)c1cccc(OCC(=O)O)c1.Cl (stereo unspecified) [ICI 204,448 hydrochloride]",104,104,89.4 (inactive),92.8 (inactive)
Cc1cccc(C)c1NC1=NCCCS1 [Xylazine],106,106,95.4 (inactive),106 (inactive)
C[N+](C)(C)CCCCCCCCCC[N+](C)(C)C [Decamethonium],105,118,91 (inactive),102 (inactive)
Br.CN1C2CC(OC(=O)C(CO)c3ccccc3)CC1C(O)C2 (stereo unspecified) [Anisodamine],104,102,101 (inactive),94.6 (inactive)
COc1ccc2[nH]cc(CCN)c2c1.Cl [O-Methylserotonin hydrochloride],96.9,97.6,89.1 (inactive),106 (inactive)
c1cncc(C2CCCCN2)c1 (racemic),102,110,96 (inactive),84.1 (inactive)
CCN1CC2(C)CCC(OC)C34C5CC6CCC(O)(C5C(=O)O6)C(C(O)C23)C14 (stereo unspecified) [Heteratisine],103,105,96.1 (inactive),88.3 (inactive)
Br.COC(=O)C1=CCCN(C)C1,102,112,89.8 (inactive),82.8 (inactive)
CC(C)(O)C1C2OC(=O)C1C1(O)CC3OC34C(=O)OC2C14C (stereo unspecified) [Picrotonin],99.4,100,97.2 (inactive),82.5 (inactive)
CC(O)(CS(=O)(=O)c1ccc(F)cc1)C(=O)Nc1ccc(C#N)c(C(F)(F)F)c1 (stereo unspecified) [Bicalutamide],99.1,104,94.6 (inactive),98.8 (inactive)
CCN(CC)C(=O)NC1CC2c3cccc4[nH]cc(c34)CC2N(C)C1 (stereo not drawn) [R(+)-Terguride],101,110,91.9 (inactive),99.5 (inactive)
NC1(C(=O)O)CCC(C(=O)O)C1 (mixture of isomers),104,106,96.5 (inactive),95.1 (inactive)
CC(C)C1(NC(=O)C2CC3c4cccc5[nH]cc(c45)CC3N(C)C2)OC2(O)C3CCCN3C(=O)C(Cc3ccccc3)N2C1=O.CS(=O)(=O)O (stereo unspecified) [Dihydroergocristine mesylate],100,110,91.4 (inactive),88.3 (inactive)
COc1cc(C(O)CN)ccc1O.Cl (racemic),102,111,92.5 (inactive),94.7 (inactive)
NC(N)=Nc1ccc2[nH]c3c(c2c1)CC1(O)C2Cc4ccc(O)c5c4C1(CCN2CC1CC1)C3O5.O=C(O)C(F)(F)F.O=C(O)C(F)(F)F (stereo unspecified) [Guanidinyl-naltrindole di-trifluoroacetate],93.6,83.5,104 (inactive),115 (inactive)
CN1CC(C(=O)NC2(C)OC3(O)C4CCCN4C(=O)C(Cc4ccccc4)N3C2=O)CC2c3cccc4[nH]cc(c34)CC21.CS(=O)(=O)O (stereo unspecified) [Dihydroergotamine methanesulfonate],102,108,90.1 (inactive),95.5 (inactive)
CCCN1CCc2cccc3c2C1Cc1ccc(O)c(O)c1-3.Cl (stereo not drawn) [R(-)-Propylnorapomorphine hydrochloride],93.2,91.8,92.9 (inactive),105 (inactive)
Cl.O=C1CCC2(O)C3Cc4ccc(O)c5c4C2(CCN3CC2CC2)C1O5 (stereo unspecified) [Naltrexone hydrochloride],103,115,90.8 (inactive),96 (inactive)
CC=C1CC(C)C(C)(O)C(=O)OCC2=CCN3CCC(OC1=O)C23 (stereo unspecified) [Senecionine],98.6,101,108 (inactive),91.8 (inactive)
